ANO1 activ – activates or potentiates the mouse TMEM16A chloride channel; HEK293 TMEM16A/YFP-H148Q/I152L, iodide quench fluorescence; active compounds read low; B-score at 10 µM; actives 0.3% (n = 340,000); AID 623877;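 active = fluorescence-ratio B-score plate-corrected deviation score at least 3 library SD below zero, with starting fluorescence score within 5 deviations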;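 also: channel opened by trigger with iodide after compound preincubation; score built on the fluorescence ratio of max minus min over baseline; more negative score means more quench and so TMEM16A activation or potentiation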
TLR9-MyD88 block – TLR9-MyD88 interaction inhibition | inhibition, % at 4.98 µM | CHO BLA complementation TLR9-MyD88, CCF4 FRET ratio | actives 0.21% (n = 340,000);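 active = inhibition above the mean over all tested compounds plus 3 SD, cut at about 21% in these data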;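 also: 0% = DMSO only wells and 100% = clavulanate BLA inhibitor control wells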
TLR4 MyD88 comp – inhibitors of human TLR4-MyD88 binding. O00206+Q99836. HeLa CL3-4 TLR4/MyD88 BLA complementation, FRET ratio. inhibition, % at 8.4 µM. actives 0.18% (n = 200,000); in the data active = inhibition above about 25%;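 also: 0% = vehicle and 100% = reference inhibitor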
NOD2-RIPK2 inh – inhibitors of human NOD2-RIPK2 interaction | O43353 | CHO BLA complementation NOD2-RIPK2, CCF4 ratio | inhibition, % at 4.98 µM | actives 0.38% (n = 360,000); in the data active = inhibition above about 21%;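 also: 0% = vehicle only and 100% = reference blocker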
TMEM16A inh – inhibitors of mouse TMEM16A calcium-activated chloride channel. actives 1.2% (n = 310,000). normalized B-score (activity score, 25-100; higher = stronger inhibition) at 10 µM. Q8BHY3. HEK293 TMEM16A/YFP iodide influx fluorescence, ionomycin;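 active = ratio plate-corrected score three or more library SD toward inhibition, starting fluorescence score within five deviations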;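 also: score derived from kinetic fluorescence span divided by baseline fluorescence per well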
GRK2 aptamer HTS – blocks RNA aptamer binding to human GRK2 | actives 0.59% (n = 330,000) | P25098 | inhibition of aptamer binding, % at 10 µM | bead flow cytometry, FAM-aptamer displacement from GRK2;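 active = inhibition of aptamer binding above 40%, roughly 3 SD of noise, on plates passing a quality check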;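 also: median bead fluorescence of bound FAM aptamer so fluorescent compounds give negative values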
The depositor's hits bear a star. This is a sample that favours compounds with a hit; in the whole collection about 2.2% have one here.

How did COCCNC(=S)N(CCc1c(C)[nH]c2ccc(Cl)cc12)Cc1cccs1 do in these assays?
ANO1 activ: inactive; TLR9-MyD88 block: -3.4; TLR4 MyD88 comp: -0.1; NOD2-RIPK2 inh: 2.3; TMEM16A inh: 100*; GRK2 aptamer HTS: 0.0

Results for COc1ccc(CNC(=O)c2ccccc2SCC(=O)N2CCCC2)cc1OC ?
ANO1 activ: inactive; TLR9-MyD88 block: 1.7; NOD2-RIPK2 inh: -5.9; TMEM16A inh: inactive; GRK2 aptamer HTS: 2.0

How did O=c1c(-c2ccco2)nc2ccccc2n1C(c1ccccn1)c1nc2ccccc2[nH]1 (stereo unspecified) do in these assays?
NOD2-RIPK2 inh: -22.2

What do the screens show for `Cc1cccc(C)c1NC(=O)C1(C)CN(S(C)(=O)=O)CC(=O)N1CCc1c[nH]c2ccccc12` (stereo unspecified)?
NOD2-RIPK2 inh: -9.5

How did Cc1ccccc1C(=O)N=c1ccn(-c2nc3ccccc3nc2NS(=O)(=O)c2ccc(F)cc2)cc1 do in these assays?
ANO1 activ: inactive; TLR9-MyD88 block: 13.1; NOD2-RIPK2 inh: -2.5; TMEM16A inh: inactive; GRK2 aptamer HTS: 7.0

Results for CCC(Oc1ccccc1)C(=O)Nc1ncc([N+](=O)[O-])s1 (stereo unspecified) ?
ANO1 activ: inactive; TLR9-MyD88 block: 7.0; TLR4 MyD88 comp: 5.9; NOD2-RIPK2 inh: 2.4; TMEM16A inh: 25*; GRK2 aptamer HTS: 0.0

How did C/C(=N/OC(=O)c1ccccc1Br)c1ccc(C)cc1 do in these assays?
ANO1 activ: inactive; TLR9-MyD88 block: -8.0; NOD2-RIPK2 inh: -2.6; TMEM16A inh: 25*; GRK2 aptamer HTS: 1.0

What do the screens show for `COC(=O)C[C@@H]1CC[C@H](NC(=O)Nc2ccc(OC)cc2)[C@@H](CO)O1`?
NOD2-RIPK2 inh: -7.6

How did COc1cc2cc(CCCOC(=O)CCCC(=O)O)oc(=O)c2cc1OC do in these assays?
ANO1 activ: inactive; TLR9-MyD88 block: -6.5; NOD2-RIPK2 inh: 10.7; GRK2 aptamer HTS: 0.0

How did COc1ccc(N2CCN(C(=O)C(=O)c3cccc([N+](=O)[O-])c3)CC2)cc1 do in these assays?
NOD2-RIPK2 inh: -4.3

What do the screens show for `C[C@@H]1CN([C@H](C)CO)C(=O)CCCn2cc(nn2)CO[C@H]1CN(C)C(=O)c1ccccc1`?
NOD2-RIPK2 inh: -11.0

Results for CCn1c(CSCc2ccc(C)cc2)nnc1SCC(=O)N1CCN(c2ccccc2)CC1 ?
ANO1 activ: inactive; TLR9-MyD88 block: 3.4; TLR4 MyD88 comp: -6.6; NOD2-RIPK2 inh: 6.0; TMEM16A inh: 25*; GRK2 aptamer HTS: 0.0

How did Cc1ccc(NC(=O)c2ccc(Cl)c(N3C(=O)C=CC3=O)c2)cc1 do in these assays?
ANO1 activ: inactive; TLR9-MyD88 block: 17.9; TLR4 MyD88 comp: 19.5; NOD2-RIPK2 inh: 50.6*; TMEM16A inh: inactive; GRK2 aptamer HTS: 1.0

How did COc1cccc(/C=C/C(=O)OCC(=O)NCCc2ccccc2)c1 do in these assays?
ANO1 activ: inactive; TLR9-MyD88 block: -2.7; TLR4 MyD88 comp: -8.0; NOD2-RIPK2 inh: -4.6; TMEM16A inh: inactive; GRK2 aptamer HTS: 0.0

How did Cc1ccc(CSCCNC(=O)c2ccc(Cl)c(S(=O)(=O)N3CCOCC3)c2)cc1 do in these assays?
ANO1 activ: inactive; TLR9-MyD88 block: 2.7; TLR4 MyD88 comp: -0.3; NOD2-RIPK2 inh: -10.5; TMEM16A inh: 25*; GRK2 aptamer HTS: 2.0

Results for COc1ccccc1C(O)P(=O)(OC(C)C)c1ccc(N(C)C)cc1 (stereo unspecified) ?
ANO1 activ: inactive; TLR9-MyD88 block: -7.8; TLR4 MyD88 comp: 7.0; NOD2-RIPK2 inh: -0.4; TMEM16A inh: inactive; GRK2 aptamer HTS: 0.0

What do the screens show for `CCOC(=O)c1sc(NC(=O)c2cc(-c3ccccc3)nc3ccccc23)c(C#N)c1C`?
ANO1 activ: inactive; TLR9-MyD88 block: -6.3; TLR4 MyD88 comp: -5.5; NOD2-RIPK2 inh: -3.3; TMEM16A inh: 100*; GRK2 aptamer HTS: 0.0

What do the screens show for `CC(C)NC(=O)CN(Cc1ccc(F)cc1)C(=O)CCC(=O)Nc1ccccn1`?
ANO1 activ: inactive; TLR9-MyD88 block: 3.5; NOD2-RIPK2 inh: -0.5; TMEM16A inh: inactive; GRK2 aptamer HTS: 1.0

Results for COc1cccc2cc3c(=O)oc4ccccc4c3nc12 ?
ANO1 activ: -12.4*; TLR9-MyD88 block: -7.4; TLR4 MyD88 comp: 7.0; NOD2-RIPK2 inh: -7.5; TMEM16A inh: inactive; GRK2 aptamer HTS: 3.0

Results for O=C(NCCc1ccccn1)c1c(-c2ccsc2)sc2ccccc12 ?
TLR9-MyD88 block: -2.7; NOD2-RIPK2 inh: -6.1; GRK2 aptamer HTS: 70.0*

Results for Cc1cccc(N2C(=O)c3cccc(Oc4ccc(Cl)cc4)c3C2=O)c1 ?
ANO1 activ: -7.26*; TLR9-MyD88 block: -1.7; TLR4 MyD88 comp: -1.6; NOD2-RIPK2 inh: -1.5; TMEM16A inh: inactive; GRK2 aptamer HTS: 0.0

How did CC(=O)Nc1ccc(-c2ccnc3c2CC(C)(C(=O)NCc2ccc(N(C)C)cc2)O3)cc1 (stereo unspecified) do in these assays?
NOD2-RIPK2 inh: -3.0

What do the screens show for `Cc1ccc(Cl)cc1NC(=O)CSc1sc2c(O)cc(=O)[nH]c2c1C#N`?
ANO1 activ: -4.86*; TLR9-MyD88 block: -3.4; NOD2-RIPK2 inh: -3.2; TMEM16A inh: inactive; GRK2 aptamer HTS: 6.0

How did O=C1c2cc(O)cc(O)c2C(=O)c2c1cc(O)c([C@@H](CO)CCO)c2O do in these assays?
ANO1 activ: inactive; TLR9-MyD88 block: 6.7; NOD2-RIPK2 inh: -3.2; TMEM16A inh: inactive; GRK2 aptamer HTS: 0.0

Results for Cc1ccc(N2C(=O)N(CC(=O)Nc3cc(C)cc(C)c3)C(=O)C2C)cc1 (stereo unspecified) ?
ANO1 activ: inactive; TLR9-MyD88 block: -1.7; TLR4 MyD88 comp: -1.8; NOD2-RIPK2 inh: -4.4; TMEM16A inh: inactive; GRK2 aptamer HTS: 2.0

Results for Cc1nn(-c2ccccc2)c(Cl)c1C(=O)N1CCN(c2ncnc3c2cnn3-c2ccccc2)CC1 ?
ANO1 activ: inactive; TLR9-MyD88 block: -3.4; TLR4 MyD88 comp: -0.8; NOD2-RIPK2 inh: 0.6; TMEM16A inh: 25*; GRK2 aptamer HTS: 3.0

What do the screens show for `COc1ccc(N(C)S(=O)(=O)c2cccc(C(=O)N(C)Cc3ccc(C)o3)c2)cc1`?
ANO1 activ: inactive; TLR9-MyD88 block: -12.1; TLR4 MyD88 comp: -2.8; NOD2-RIPK2 inh: -7.8; TMEM16A inh: inactive; GRK2 aptamer HTS: 0.0

How did CCOc1ccc(C2OC34CCCCC3C(C#N)(C#N)C2(C#N)C(=N)O4)cc1OC (stereo unspecified) do in these assays?
ANO1 activ: -5.05*; TLR9-MyD88 block: 0.0; TLR4 MyD88 comp: -7.2; NOD2-RIPK2 inh: -96.9; TMEM16A inh: inactive; GRK2 aptamer HTS: 1.0

How did CCOc1ccc(-c2cn[nH]c2N)cc1 do in these assays?
ANO1 activ: inactive; TLR9-MyD88 block: -3.6; TLR4 MyD88 comp: 5.1; NOD2-RIPK2 inh: 7.4; TMEM16A inh: inactive; GRK2 aptamer HTS: 4.0

How did CC(=O)NC(CC(=O)NC(C)c1ccc(Cl)cc1Cl)c1ccccc1 (stereo unspecified) do in these assays?
ANO1 activ: -31.7*; TLR9-MyD88 block: 4.2; TLR4 MyD88 comp: -11.4; NOD2-RIPK2 inh: 1.2; TMEM16A inh: inactive; GRK2 aptamer HTS: 3.0
